Experimental data: PubChem BioAssay (NCI)
Compounds without any hit were thinned out: in the full panel of roughly 83,000, 20% have a hit.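 A percent growth of 40 corresponds to 60% growth inhibition; 0 means no net growth; -100 means all cells died. Active threshold: below 10.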 Calls of active or inactive are those of the source.

Legend:
Test in all cases: NCI-60 one-dose screen, 48 h (100 = growth as untreated, 0 = no growth, -100 = all killed)
[1] = tested on: EKVX NSCLC; conditions: 10 µM unless noted
[2] = tested on: SN12C renal; conditions: 10 µM unless noted
[3] = tested on: UO-31 renal; conditions: 10 µM unless noted
[4] = tested on: TK-10 renal; conditions: 10 µM unless noted
[5] = tested on: ACHN renal; conditions: 10 µM unless noted
[6] = tested on: CAKI-1 renal; conditions: 10 µM
[7] = tested on: A498 renal; conditions: 10 µM unless noted
[8] = tested on: CCRF-CEM leukemia; conditions: 10 µM unless noted
[9] = tested on: MOLT-4 leukemia; conditions: 10 µM unless noted

Measured: growth

CC1(C)CC[C@]2(C(=O)N3CCCN(CC#N)CC3)CC[C@]3(C)C(=CC[C@@H]4[C@@]5(C)CC[C@H](O)C(C)(C)[C@@H]5CC[C@]43C)[C@H]2C1
inactive: [1] 91.2% | [2] 59.6% | [3] 63.7% | [4] 81.7% | [5] 59% | [6] 43.7% | [7] 39.8% | [8] 18.2% | [9] 19.1%

Clc1ccc(-c2csc(Nc3cccc(Nc4csc(-c5ccc(Cl)cc5)n4)c3)n2)cc1
inactive: [1] 61.8% | [2] 63.1% | [3] 51.5% | [4] 98.2% | [5] 54.3% | [6] 51.9% | [7] 67.8% | [8] 94.1% | [9] 60.7%

COc1ccc2c(C3=C(c4c[nH]c5ccccc45)C(=O)N(O)C3=O)coc2c1
inactive: [1] 77% | [2] 101% | [3] 58.2% | [4] 144% | [5] 94.2% | [6] 90.2% | [7] 85% | [8] 26.9%

C/C=C/C=C1\C[C@H]2CO[C@H](O2)C1=O
inactive: [1] 103% | [2] 100% | [3] 88.2% | [4] 108% | [5] 103% | [6] 98% | [7] 103% | [8] 78.9% | [9] 90.4%

COc1cc(/C=N/n2cnc3oc(-c4ccccc4)cc3c2=N)cc(CN2CCN(C)CC2)c1O
inactive: [1] 99.3% | [2] 80.4% | [3] 74% | [4] 113% | [5] 83.1% | [6] 73.3% | [7] 72.2% | [8] 66.9% | [9] 76.4%

CCN(CC)CCN1C(=O)c2c(c3c4cccnc4[nH]c3c3ccc4ccccc4c23)C1=O
inactive: [1] 89% | [2] 71.9% | [3] 53.2% | [4] 121% | [5] 35.9% | [6] 46.5% | [7] 77.3% | [8] 21.9% | [9] 12.8%

CN1CCN(c2ccc(C(=O)/C=C/c3ccc(Cl)c(C(F)(F)F)c3)cc2)CC1
inactive: [1] 70.2% | [2] 49.1% | [3] 50.5% | [4] 102% | [5] 65.7% | [6] 64.1% | [7] 81.6% | [8] 11% | [9] 41.6%

CCOC(=O)/C(F)=C/C1CC1C1CCCCC1 (stereo unspecified)
inactive: [1] 110% | [2] 103% | [3] 91.5% | [4] 95.3% | [5] 105% | [6] 90.9% | [7] 97.2% | [8] 114% | [9] 102%

CN1CCN(c2ccc(C(=O)Nc3cccc(-c4cn(-c5ccc(S(N)(=O)=O)cc5)nn4)c3)cc2C(F)(F)F)CC1
inactive: [1] 89.9% | [2] 92.4% | [3] 86.9% | [4] 117% | [5] 87.6% | [6] 73.8% | [7] 97.6% | [8] 70.8% | [9] 13.2%

CS(=O)(=O)c1nccc(-c2c(-c3ccc(F)c(OCCc4ccc(F)cc4)c3)nc3sccn23)n1
active: [1] -66.3% | [3] -51.8%
inactive: [2] 62.4% | [4] 84.8% | [5] 45.2% | [6] 44.7% | [7] 29.1% | [8] 56.4% | [9] 14.4%

Cc1csc(Nc2cccc(Nc3nc(C)cs3)c2)n1
inactive: [1] 61.4% | [2] 88.2% | [3] 67.1% | [4] 101% | [5] 75.4% | [6] 78.1% | [7] 47.3% | [8] 89% | [9] 70.8%

CCOC(=O)c1ccc(N/C=C/C(=O)c2ccccc2)cc1
inactive: [1] 103% | [2] 99.7% | [3] 99.1% | [4] 89.8% | [5] 98.5% | [6] 92.7% | [7] 99.9% | [8] 102% | [9] 97%

CCN(CC)CCN1C(=O)c2c(c3c4cc(Br)ccc4[nH]c3c3ccc4ccccc4c23)C1=O
inactive: [6] 12.8% | [7] 57.6%
active: [1] -88.1% | [2] -71.4% | [3] -86.1% | [4] -73% | [5] -100% | [8] 1.96% | [9] -30.7%

NS(=O)(=O)c1ccc(Nc2nc(N/N=C/c3ccc(C(F)(F)F)cc3)nc(Nc3ccccc3)n2)cc1
active: [9] 9.74%
inactive: [1] 53.7% | [2] 42.9% | [3] 60.3% | [4] 64.3% | [5] 39.6% | [6] 33.7% | [7] 39.6% | [8] 12%

COc1ccc(-c2ccc3c4c(cccc24)C(=O)N(N2C(=O)c4cccc5cccc(c45)C2=O)C3=O)cc1
inactive: [1] 89.4% | [2] 105% | [3] 68.6% | [4] 134% | [5] 96.3% | [6] 75.2% | [7] 100% | [8] 96.8% | [9] 101%

C/C(=C(/c1ccc(O)cc1)c1ccc(OCCN(C)C)cc1)c1ccc(Cl)cc1
inactive: [1] 61.4% | [2] 59.1% | [3] 50.6% | [4] 85% | [5] 32.8% | [6] 36.2% | [7] 70.2% | [8] 53% | [9] 11.9%

Cc1ccc(NC(=O)c2cc(/C=C/C(=O)NO)cc(C(F)(F)F)c2)cc1Nc1nccc(-c2cccnc2)n1
active: [2] 2.25% | [6] 6.2% | [7] -46.9% | [8] 5.21% | [9] 5.15%
inactive: [1] 28% | [3] 18.8% | [4] 15.2% | [5] 18.5%

CC(=O)c1sc(Nc2cccc(Nc3nc(C)c(C)s3)c2)nc1C
inactive: [1] 68.8% | [2] 55% | [3] 32.2% | [4] 53.6% | [5] 36.5% | [6] 28.1% | [7] 27.7% | [8] 61.2% | [9] 38.3%

COc1ccc(NC(=O)[C@H](C)N)cc1C(=O)Nc1cccc(-c2cc(=O)c3c(OC)c(OC)c(OC)cc3o2)c1
inactive: [1] 81.3% | [2] 55.4% | [3] 29.7% | [4] 70.7% | [5] 54.2% | [6] 49% | [7] 50.9% | [8] 52.9% | [9] 51.4%

COc1cc(/C=N/n2cnc3oc(-c4ccccc4)cc3c2=N)cc(CN2CCCCC2)c1O
inactive: [7] 15%
active: [1] -22.7% | [2] -78.8% | [3] -91.6% | [4] -82.5% | [5] -97.7% | [6] -94.2% | [8] -6.9% | [9] 2%

O=C1/C(=C/c2ccc([N+](=O)[O-])cc2)SC(=Nc2ccccc2)N1Nc1ccccc1
inactive: [1] 70.9% | [2] 29.5% | [3] 37.1% | [4] 89.1% | [5] 53% | [6] 38.6% | [7] 28.2% | [8] 24%
active: [9] 3.98%

N#Cc1c(-c2cccs2)cc(-c2cnccn2)nc1SCC(=O)NNC(=S)Nc1ccc(F)cc1
inactive: [1] 103% | [2] 100% | [3] 79% | [4] 108% | [5] 104% | [6] 99.1% | [7] 118% | [8] 93.6% | [9] 94.9%

CCC(CC)n1c(=O)c(SC2=NC3C(NN2)N(CC)C(=O)N3CC)c(C(=O)O)c2ccccc21 (stereo unspecified)
inactive: [1] 52.8% | [2] 20.1% | [3] 39.5% | [4] 68.8% | [5] 27.7% | [6] 36.6% | [8] 16.6% | [9] 16.2%
active: [7] -10.5%

C=CCn1c(SCC(=O)Nc2ccc(OC)cc2)nnc1-c1ccc(Cl)cc1
inactive: [1] 92.5% | [2] 92.7% | [3] 73.5% | [4] 97.9% | [5] 92.8% | [6] 84.6% | [7] 98.2% | [8] 117% | [9] 84.2%

Oc1ccc(CSc2nnc(-c3ccccc3)o2)c2cccnc12
active: [3] 1.52%
inactive: [1] 33.1% | [2] 32.1% | [4] 28.6% | [5] 10.4% | [6] 16.6% | [7] 70.7% | [8] 10% | [9] 14.4%

O=C(Nc1cc(Cl)cc(Cl)c1)Nc1ccc2oc(=O)ccc2c1
active: [2] 4.07% | [3] 3.75% | [5] 4.26% | [6] 7.57% | [7] -8.24%
inactive: [1] 17% | [4] 18.6% | [8] 24.9% | [9] 12.4%

CS(=O)(=O)c1nccc(-c2c(-c3ccc(F)c(OCc4ccccc4)c3)nc3sccn23)n1
inactive: [1] 87.6% | [2] 97.5% | [3] 86% | [4] 101% | [5] 93.4% | [6] 93.6% | [7] 80.3% | [8] 54.7% | [9] 74%

O=C(/C=C1\C=CN(CCCCF)c2ccccc21)n1ccc2ccccc21
inactive: [1] 90.7% | [2] 94.6% | [3] 74.2% | [4] 117% | [5] 97.6% | [6] 87.5% | [7] 135% | [8] 96.4% | [9] 105%
